GDH-TPI counter: GDH-TPI coupling enzyme inhibitors, primary screen, artefact control for M. tuberculosis FBA inhibitor project, biochemical, absorbance, full deck; 360,000 tested, 1.2% active; GDH-TPI coupled enzyme counterscreen, NADH absorbance; AID 588335, 2011; inhibition, % at 4.8 µM; in the data active = inhibition above about 30%;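 also: 0% = DMSO wells and 100% = wells lacking the enzyme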
Rv3671c protease: Rv3671c serine protease inhibitors, primary screen, biochemical, fluorescence polarization, M. tuberculosis H37Rv. P9WHR9. inhibition, % at 5.96 µM. 320,000 tested, 0.048% active. AID 2606, 2010; in the data active = inhibition above about 38%;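 also: extracellular domain of Rv3671c used as enzyme; 0% = enzyme with DMSO and 100% = no enzyme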
Mtb bLac sens: beta-lactam sensitization of Mtb H37Rv, H37Rv | M. tuberculosis H37Rv growth with meropenem, percent inhibition | inhibition, % at 25 µM | 330,000 tested, 0.27% active | AID 434955, 2010;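 also: growth measured after seven days incubation then overnight dye step; 0% = bacteria only wells and 100% = bacteria with antibiotic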
RecA intein inh: Mtb RecA intein splicing inhibitors, primary screen, biochemical, fluorescence, HTS; cell-free RecA intein splicing; inhibition, % (test concentration not listed); 290,000 tested, 0.75% active; in the data active = inhibition above about 30%;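 also: 0% = vehicle wells and 100% = reference inhibitor control wells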
Mtb FBA inh: Mtb FBA enzyme inhibitors, primary screen, biochemical, fluorescence, strain H37Rv. Fructose-bisphosphate aldolase (Mycobacterium tuberculosis (strain ATCC 25618 / H37Rv)), …. purified M. tuberculosis FBA, fluorescence read-out. inhibition, % at 1 µM. 360,000 tested, 2.3% active; in the data active = inhibition above about 27%;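 also: 0% = vehicle and 100% = reference inhibitor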
Mtb UGM inh: M. tuberculosis UGM enzyme inhibitors, primary screen, biochemical, fluorescence polarization, single point. 320,000 tested, 0.06% active. purified UGM, fluorescence polarization probe displacement. AID 504406, 2011. inhibition, % at 10 µM. UDP-galactopyranose mutase (Mycobacterium tuberculosis (strain ATCC 25618 / H37Rv)), …; in the data active = inhibition above about 10%, passing the limit was not always enough
GFP chromophore: counter-screen: blocks GFP chromophore formation, dose response, counter-screen, biochemical, fluorescence, homogeneous. shares compounds with RecA intein inh. cell-free GFP chromophore formation. EC50, µM. 2,100 tested, 83% active. AID 434968, 2010
Numbers without * were called inactive; nt = no result shown. Sampled rows, rich in hits. Any-hit rate of the full collection: about 4%. Unless noted, no rule for the calls is given here.

SMILES	GDH-TPI counter	Rv3671c protease	Mtb bLac sens	RecA intein inh	Mtb FBA inh	Mtb UGM inh	GFP chromophore
C=CCn1c2ccccc2c(=O)c2cc(C#Cc3ccsc3)ccc21	nt	-11.8	66.2	-21.6	nt	-1.4	nt
Cc1[nH]nc2c1C(c1cnn(C)c1)C(C#N)=C(N)O2 (stereo unspecified)	11.7	4.8	-3.4	76.3*	8.6	3.0	22.9*
CCOC(=O)N1C(=O)[C@@](c2ccc(Cl)cc2)(C(C)C)N1C(=O)OCC	-0.5	3.6	0.9	48.7*	1.3	-0.9	33*
CCCC(C)c1oc(=O)cc(O)c1C (stereo unspecified)	2.1	nt	nt	nt	-2.4	nt	nt
COc1ccc(CCNC(=O)c2cc3c(=O)n4ccccc4nc3n(C3CCCCC3)c2=N)cc1OC	-4.7	-8.2	-2.8	-4.2	2.0	-2.4	nt
CCN(CC)c1ccc(/C=N/Nc2nc(C)cc(=O)[nH]2)c(O)c1	25.8	6.5	6.8	39.0*	3.5	-0.8	>38
CC1SC(=S)N(c2ccc(N(C)C)cc2)C1=O (stereo unspecified)	11.6	6.6	4.6	-3.4	0.6	-0.7	nt
COc1ccc(S(=O)(=O)Nc2ccc(O)c3ccccc23)cc1	20.2	-74.8	30.4	95.8*	0.6	-1.1	0.136*
O=C(CCNc1cccc(F)c1)c1cccc([N+](=O)[O-])c1	5.9	-3.9	32.6	31.9*	4.8	-4.3	>38
CC1=NN(Cc2ccccc2)C(=O)C1C(c1ccncc1)C(C#N)C#N (stereo unspecified)	18.2	5.1	-2.2	68.1*	-1.6	-1.5	17.7*
NNc1n[nH]c(=S)n1N	-0.7	-12.8	-0.9	78.2*	-0.1	-1.2	>38
Cc1cc(OC(=O)c2ccccc2)n(CCC#N)n1	4.5	-71.7	-7.0	84.8*	0.2	1.3	10.9*
O=C(CSc1nncn1-c1cccnc1)Nc1cccc(C(F)(F)F)c1	-9.8	-12.3	-9.2	-0.6	0.0	-0.2	nt
Cc1ccc(OCC(=O)N/N=C\c2ccc(O)c([N+](=O)[O-])c2)c([N+](=O)[O-])c1	16.3	-1.4	92.6	3.8	-5.0	2.4	nt
CCc1nnc(NS(=O)(=O)c2ccc(NC(=S)NC(=O)/C=C/c3ccccc3)cc2)s1	2.9	-19.2	-3.6	0.5	-3.5	-0.7	nt
O=C(Sc1nnc(-c2ccccc2)o1)N1c2ccccc2Sc2ccccc21	-9.6	-0.5	91.5	56.6*	-1.5	1.0	0.918*
CCOC(=O)c1sc(-c2ccccc2)cc1NC(=O)CSc1nnnn1C	15.5	-10.0	-4.3	-1.2	1.2	0.9	nt
O=C(c1ccc(N2CCN(CCO)CC2)nc1)N1CCOCC1	-0.3	-0.4	2.2	37.4*	-3.2	2.8	>38
CC(=O)NNC(=O)c1cc2c3ccccc3n(C)c2s1	20.2	-11.7	-2.4	nt	8.4	2.1	nt
C=C(C)c1cccc(C(C)(C)NC(=O)NNC(=O)c2ccccc2O)c1	10.4	2.3	5.5	13.2	8.5	-1.6	nt
CCO/C=C1/C(=O)N(C)C(=O)c2cc(OC)ccc21	0.0	-30.8	-7.4	85.0*	2.6	-0.8	>38
O=c1cc(CN2CCOCC2)c2cc(Cl)ccc2o1	11.0	-3.9	0.1	-3.5	-3.6	1.5	nt
COc1nc(N/N=C/c2ccc(-c3ccccc3[N+](=O)[O-])o2)nc(N2CCOCC2)n1	18.6	-40.5	7.8	61.0*	-1.3	4.7	35.1*
O=C(CCN1C(=O)/C(=C/c2cccs2)SC1=S)Nc1cccc(O)c1	17.9	-15.5	4.1	36.2*	-7.0	-1.8	>38
COc1c(N2CCNC(C)C2)c(F)cc2c(=O)c(C(=O)O)cn(C3CC3)c12 (stereo unspecified)	nt	-5.0	100.1	-0.9	nt	-2.2	nt
SMILES	GDH-TPI counter	Rv3671c protease	Mtb bLac sens	RecA intein inh	Mtb FBA inh	Mtb UGM inh	GFP chromophore
O=C(COc1coc(CN2CCc3ccccc3C2)cc1=O)Nc1cccc([N+](=O)[O-])c1	2.1	-4.4	-2.1	1.4	-0.2	0.8	nt
CC[C@]12c3[nH]c4ccc(OC)cc4c3CCN1C(=O)C(CC(=O)NC(C)(C)C)C[C@@H]2C(=O)N1CCN(C(=O)c2ccco2)CC1 (stereo partly specified)	4.2	nt	nt	nt	-2.6	nt	nt
O=C(N/N=C/c1ccc2cccc(OCc3ccccc3)c2n1)c1ccc(Br)cc1	10.8	-48.3	36.0	-0.5	18.5	-0.2	nt
COc1ccc(C(=O)NNC(=S)NC(=O)c2cccc([N+](=O)[O-])c2)cc1	35.2*	5.2	91.5	-0.3	-0.2	2.7	nt
COC(=O)c1c(NC(=O)/C=C/C(=O)O)sc(Cc2ccccc2)c1C	9.0	1.1	-1.0	51.1*	-1.3	-1.0	24.3*
CCN1CCN(Cc2c(C(=O)N/N=C(\C)c3ccc(Cl)c(Cl)c3)nnn2-c2nonc2N)CC1	nt	-1.3	1.9	-1.0	nt	4.1	nt
N#CCCn1cc(C(N)=O)c(-c2ccc3ccccc3c2)n1	7.7	7.2	-3.9	-0.1	1.3	1.0	nt
N#Cc1c(-c2ccccc2)nc(SCC(=O)N(c2ccccc2)c2ccccc2)[nH]c1=O	2.6	-13.6	6.0	15.8	0.4	0.9	nt
Oc1ccc(-c2nc(-c3ccc(F)cc3)c(-c3ccncc3)[nH]2)cc1	18.8	-1.3	0.4	nt	2.2	nt	nt
Cc1cn(CC(=O)N[C@H](C)c2cccc3ccccc23)c(=O)[nH]c1=O	-7.5	nt	nt	nt	-0.8	nt	nt
CC(=O)N(Cc1ccc(F)cc1)C1=C(NCCc2ccccc2)C(=O)c2ccccc2C1=O	10.7	-49.9	99.9	77.5*	-4.5	0.6	11.2*
COc1ccc(NC(=O)/C(Cl)=C(/Cl)S(=O)(=O)Cc2ccc(C)cc2)cn1	1.1	nt	nt	89.3*	-1.1	nt	6.67*
CCC1=Nc2cc(C(=O)NCCN3CCCC3)ccc2Sc2ccccc21	-5.5	-2.0	-2.3	37.5*	1.0	-1.0	>38
CC1=NN(Cc2ccccc2)C(=O)C1C(c1ccc(Cl)cc1)C(C#N)C#N (stereo unspecified)	9.3	0.7	0.1	79.6*	0.8	1.9	6.21*
CCn1c(-c2ccccc2)c(C(=O)CCl)c2ccccc21	0.0	3.7	99.1	40.3*	6.0	2.5	1.6*
CCc1nc2ccc(C(=O)NCCCn3ccnc3)cn2c1N(C)Cc1ccc(OC)cc1	8.8	nt	nt	nt	-1.6	nt	nt
COc1cc(/C=N\NC(=O)c2ccccc2F)ccc1Oc1ccc([N+](=O)[O-])cn1	24.2	8.1	9.0	33.7*	-2.2	1.5	>38
O=C(COC(=O)[C@@H]1CC(O)CN1S(=O)(=O)c1ccc(Cl)cc1)NC(=O)NCc1ccccc1 (stereo partly specified)	-10.8	4.5	-10.5	0.1	0.0	-1.1	nt
CC1CCCCC1Nc1nc2ccc(Cl)cc2n2cnnc12 (stereo unspecified)	8.1	-5.2	83.3	3.0	0.7	-0.9	nt
CC(SCc1ccccc1)C(=O)Nc1ccc(F)cc1 (stereo unspecified)	1.9	6.4	-2.2	2.1	2.0	-0.7	nt

Screening data (PubChem)
